Measurements from PubChem BioAssay (NCI).
About 79,000 compounds went through this panel and 15% of them were active in at least one assay; those are over-represented in the sample as a whole. Activity calls are given as the source filed them. No stated cut-off is given here; in the data, active means growth inhibition above about 70%; inactive means the rest.

Experiments:
[1] = NCI Yeast Anticancer Drug Screen. Data for the rad50 strain (AID 155);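 further: 0% = growth of vehicle-only cultures of the same strain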; details: S. cerevisiae rad50 strain growth inhibition; at 50.0 µM; active compounds read high
Method in brief: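 Relative growth inhibition (compound vs vehicle) was measured in yeast with a defined repair-gene alteration.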

[2] = NCI Yeast Anticancer Drug Screen. Data for the mec2-1 strain (AID 157); details: S. cerevisiae mec2-1 strain, at 50.0 µM, active compounds read high
Method in brief: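 Compounds were applied to mec2-1 yeast cells. Their growth was then compared with that of vehicle-treated cultures to give growth inhibition.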

[3] = NCI Yeast Anticancer Drug Screen. Data for the sgs1 mgt1 strain (AID 161);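 further: 0% = growth of cultures given vehicle only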; details: S. cerevisiae sgs1 mgt1 strain, at 50.0 µM, active compounds read high
Method in brief: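 Growth of a repair-deficient yeast mutant was monitored after compound treatment and expressed as inhibition relative to vehicle-treated cultures.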

[4] = NCI Yeast Anticancer Drug Screen. Data for the cln2 rad14 strain (AID 165);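 further: 0% = growth equal to vehicle treated cultures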; details: S. cerevisiae cln2 rad14 strain, at 50.0 µM, active compounds read high
Method in brief: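 Strain: cln2 rad14 yeast, altered in cell cycle control and DNA damage repair. Read-out: growth inhibition vs vehicle.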

[5] = NCI Yeast Anticancer Drug Screen. Data for the bub3 strain (AID 167); details: S. cerevisiae bub3 mutant strain, at 50.0 µM, active compounds read high
Method in brief: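 Screening used yeast with an engineered genetic alteration affecting cell cycle control. Compound-exposed cultures were compared with vehicle cultures, and reduced growth was taken as inhibition.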

[6] = NCI Yeast Anticancer Drug Screen. Data for the mlh1 rad18 strain (AID 175); details: S. cerevisiae mlh1 rad18 strain growth inhibition; at 50.0 µM; active compounds read high
Method in brief: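 A repair-deficient yeast strain is exposed to test compound, and growth is scored relative to vehicle-treated controls.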

Measured: growth inhibition

O=C1CCC2=NCc3c(ccc4ccccc34)N12
inactive: [1] 4.7% | [2] -0.85% | [3] -12.9% | [4] -42.9% | [5] -12.3% | [6] -4%

CCc1nc2c([nH]1)c(=O)n(C)c(=O)n2C
inactive: [1] 35% | [2] -4.6% | [3] 11.6% | [4] 16.5% | [5] -20.6% | [6] 20.4%

CSC1NN=C(CCC(=O)Nc2ccc(C)cc2)O1 (configuration not stated)
inactive: [1] -37.7% | [2] 5.25% | [3] 13% | [4] -21.1% | [5] -3.8% | [6] 12.9%

OCc1nnn2c1CCC2
inactive: [1] 4.95% | [2] 0.05% | [3] -2.15% | [4] 11.4% | [5] 10.4% | [6] -6.25%

Nc1ncc2ncn(CCO)c2n1
inactive: [1] -22.1% | [2] -15.4% | [3] 23.1% | [4] 1.95% | [5] -6.85% | [6] 3.7%

NC(CCc1ccc2c(c1)OCO2)C(=O)O (configuration not stated)
inactive: [1] 5.35% | [2] -11.8% | [3] -3.55% | [4] -47% | [5] -5.8% | [6] 22.9%

O=C(O)CN1C(=O)c2ccc([N+](=O)[O-])cc2C1=O
inactive: [1] -3.65% | [2] -0.2% | [3] 2.3% | [4] -8.2% | [5] -16.5% | [6] 4.25%

CCc1ccc(CC)c(OC)c1
inactive: [1] 16.6% | [2] -1.8% | [3] 0.4% | [4] -27.2% | [5] -11.1% | [6] 18.7%

O=C(c1ccccc1)C(c1ccccc1)n1nc2c(c1-c1ccccc1)CCCC2 (configuration not stated)
active: [1] 84.4% | [2] 87.2% | [3] 83.9% | [4] 88.4% | [5] 86.4% | [6] 91.4%

[N-]=[N+]=NC(=O)c1ccc(S(=O)(=O)c2ccc(F)cc2)cc1
inactive: [1] 13.4% | [2] 21.8% | [3] 7.6% | [4] 7.85% | [5] 3% | [6] 38.5%

C/C(=N\NC(=S)NC(C)C)c1nc2ncccc2[nH]1
inactive: [1] -14.5% | [2] -17.6% | [3] -56.6% | [4] -28.8% | [5] 17.5% | [6] -25.8%

CCC(N)CS(=O)(=O)O (configuration not stated)
inactive: [1] -33.7% | [2] -19.6% | [3] -9.9% | [4] -61% | [5] -26.8% | [6] -45.1%

Nc1nc(C2CCCC2)c(Br)c(=O)[nH]1
inactive: [1] -24.2% | [2] -3.75% | [3] -17.4% | [4] 2.45% | [5] 2.7% | [6] -8.75%

OC(COc1c2ccccc2nc2ccccc12)CN1CCN(c2ccccc2)CC1 (configuration not stated)
inactive: [1] 21.9% | [2] -5.45% | [3] 6.5% | [4] 9% | [5] 0.9% | [6] 19.9%

Nc1c(-c2nc3ccccc3[nH]2)sc(=S)n1-c1ccccc1
inactive: [1] -6.4% | [2] -21.4% | [3] 1.75% | [4] 2.2% | [5] -4.2% | [6] -17.9%

CN(C)CCNC(=O)c1ccc(NC(=O)c2nc([N+](=O)[O-])cn2C)cc1
inactive: [1] -14.2% | [2] 10.6% | [3] 4.9% | [4] -22.6% | [5] -8.5% | [6] -31.6%

CCC[n+]1ccc(CCS(=O)(=O)c2ccc(N)cc2)cc1
inactive: [1] 6.15% | [2] -6.55% | [3] 1.9% | [4] -6% | [5] 21.4% | [6] -16.7%

CCCCN=NNc1cn(C2OC(CO)C(O)C2O)c(=O)[nH]c1=O (configuration not stated)
inactive: [1] -22.4% | [2] 0.9% | [3] 4.85% | [4] 13.3% | [5] 10.8% | [6] 21.8%

CC(C(c1ccccc1)C(Br)C(=O)c1ccccc1)[N+](=O)[O-] (configuration not stated)
active: [1] 96.5% | [2] 93.2% | [3] 95% | [4] 87.3% | [5] 96.5% | [6] 94.7%

CC1CC(=O)CCC2(C)C(OC(C)(C)C)CCC12 (configuration not stated)
inactive: [1] 14.7% | [2] -1.75% | [3] -5.75% | [4] 9.15% | [5] 33.2% | [6] 21.1%

CCc1ccc(C(=O)O)cc1S(=O)(=O)Cl
inactive: [1] 7.2% | [2] 13.4% | [3] -12.6% | [4] -9.4% | [5] 2.55% | [6] 1.45%

CC1C2(C)OC(=N)C(C#N)(C(c3ccco3)O2)C1(C#N)C#N (configuration not stated)
inactive: [1] 6.75% | [2] 3.1% | [3] -6.55% | [4] 5.95% | [5] -9.65% | [6] -1.4%

CC1ON2CCCC2[C@H]1C(=O)N1C2CC3CCC2(CS1(=O)=O)C3(C)C (some centres not stated)
inactive: [1] -4.35% | [2] 2.9% | [3] -28.6% | [4] -0.35% | [5] 19.4% | [6] -36.7%

CCCCCOC(=O)c1cccc(C)c1
inactive: [1] 3.7% | [2] 10.5% | [3] -5.2% | [4] -4.7% | [5] -1.65% | [6] 2.5%

Cn1cnc([N+](=O)[O-])c1Sc1nc2ncccc2[nH]1
inactive: [1] -5.6% | [2] -7.1% | [3] -20.1% | [4] 16.6% | [5] -8.9% | [6] 0%

COc1ccc(N=NC(=S)NNc2ccc(OC)cc2Oc2ccccc2)c(Oc2ccccc2)c1
inactive: [1] 12.5% | [2] -0.4% | [3] 29.4% | [4] 11.8% | [5] -4.6% | [6] 3.35%

BrCc1cccc2cccc(CBr)c12
inactive: [1] -5.35% | [2] 17.4% | [3] 10.4% | [4] -10.5% | [5] 9.05% | [6] 2.65%

COc1cccc(C2c3cc4c(cc3OC(NNC(N)=O)C2C)OCO4)c1O (configuration not stated)
inactive: [1] -12.8% | [2] -8.6% | [3] 2.55% | [4] 9.9% | [5] -2.75% | [6] -7.35%

CCOC(=O)C(Cl)(NC(=O)NC(Cl)(C(=O)OCC)C(F)(F)F)C(F)(F)F (configuration not stated)
inactive: [1] 3.8% | [2] 23.8% | [3] -0.85% | [4] -1.75% | [5] 3.2% | [6] 6.65%

CCOC(=O)C1C/C(C)=C(/C)SCCCS1 (configuration not stated)
inactive: [1] 18.8% | [2] 3.2% | [3] -5.5% | [4] 21.1% | [5] 5.05% | [6] -67.2%

Cc1cccc(C[P+](C/C=C/c2ccccc2)(c2ccccc2)c2ccccc2)c1
active: [1] 98.8% | [2] 99.7% | [3] 99.7% | [4] 99% | [5] 99.5% | [6] 99.5%

CCC(=O)OCCCCC1CCCO1 (configuration not stated)
inactive: [1] 9.35% | [2] 5.4% | [3] 2.25% | [4] 2.75% | [5] 12.3% | [6] 4.4%

CCCCCNC(=O)Nc1cccc(Cl)c1C
inactive: [1] -1.4% | [2] 6.75% | [3] 3.55% | [4] 11.4% | [5] 16.6% | [6] -20.6%

COc1cccc(Cc2cncc3c(O)c(OC)ccc23)c1O
inactive: [1] 2.3% | [2] -6.4% | [3] -8.05% | [4] 3% | [5] -1.9% | [6] 9.95%

CCOC(=O)C1C(c2cc(OC)c(OC)c(OC)c2)c2cc3c(cc2OC1(C)N1CCCC1)OCO3 (configuration not stated)
inactive: [1] 7.15% | [2] -0.45% | [3] -12.3% | [4] 20.5% | [5] 1.55% | [6] 22.1%

O=C1CN(N2C(=O)CSC2C23CC4CC(CC(C4)C2)C3)C(=O)CN1c1ccccc1 (configuration not stated)
inactive: [1] 7.2% | [2] 2.1% | [3] 13% | [4] 24.8% | [5] -2.6% | [6] 12.8%

CC(C)(CO)C(Cl)C(=O)NCCC(=O)O (configuration not stated)
inactive: [1] -6.05% | [2] -14.9% | [3] -13% | [4] -2% | [5] 15.7% | [6] -13.4%

CCOC(=O)C(CCc1ccc([N+](=O)[O-])cc1)(CCc1ccc([N+](=O)[O-])cc1)C(=O)OCC
inactive: [1] -8.7% | [2] -16.1% | [3] -7.3% | [4] -29.1% | [5] -0.3% | [6] 6.15%

COc1cc2c(cc1OC)[C@H]1C(COC(=O)Nc3ccccc3)CN1CC2 (some centres not stated)
inactive: [1] -28.9% | [2] -0.7% | [3] -42.7% | [4] -9.75% | [5] -30.6% | [6] -49.1%

c1ccc(-c2cc(-c3ccncc3)c(-c3ccccc3)nn2)cc1
inactive: [1] 7.85% | [2] 7.8% | [3] 24% | [4] 22% | [5] -1.1% | [6] 36.4%

COc1ccc(C(=O)NNC(=O)c2ccc3ccccc3c2)cc1
inactive: [1] 10.8% | [2] 1.25% | [3] 9.8% | [4] 9.95% | [5] 5.5% | [6] -7.3%

CCCCS/C=C1\CC2OC(=O)C3(C)CCCC(C)(C1=O)C23 (configuration not stated)
inactive: [1] -1.85% | [2] 15.2% | [3] 8.15% | [4] -3% | [5] 11.5% | [6] 26.6%
